The results in this text go back to PubChem BioAssay (NCI).

Holding throughout (assay): NCI-60 one-dose screen, 48 h (100 = growth as untreated, 0 = no growth, -100 = all killed)
Settings in all cases: 10 µM unless noted

The test system of experiment [1] is SR leukemia.
Experiment [2] relates to RPMI-8226 leukemia.
In experiment [3] the test system is OVCAR-8 ovarian.
Experiment [4] deals with OVCAR-5 ovarian.
For experiment [5], the system named is SK-OV-3 ovarian.
For experiment [6], the system named is IGROV1 ovarian.
Experiment [7] deals with OVCAR-3 ovarian.
The subject of experiment [8] is HS 578T breast.
Experiment [9] relates to NCI/ADR-RES ovarian.
In experiment [10] the test system is T-47D breast.
For experiment [11], the system named is BT-549 breast.
The subject of experiment [12] is MDA-MB-435 melanoma.
Experiment [13] has as its system SW-620 colon.
Experiment [14] deals with MCF7 breast.
In experiment [15] the test system is HCT-116 colon.
Experiment [16] deals with HCC-2998 colon.
In experiment [17] the test system is KM12 colon.
Experiment [18] has as its system OVCAR-4 ovarian.

This is part of a sample that, as a whole, favours compounds with a hit. Of some 83,000 tested, about 20% had one in any assay.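 Activity criterion: percent growth below 10, measured after cells in 96-well plates were exposed to a single compound concentration for 48 hours.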 Values without a mark were called inactive. Calls of active or inactive are those of the source.

Consider `O=[N+]([O-])c1cccc(-c2nc3sccn3c2-c2ccnc(NCCCNS(=O)(=O)c3ccc(C(F)(F)F)cc3)n2)c1`, for which the growth in [1] is 37.5%; in experiment [2], -4.61% (active); in experiment [3] it was 22.3%; in experiment [4], 90.6%; in [5] it was 71.9%; in experiment [6], 25.6%. Besides, the growth in experiment [7] is 28.7%; in experiment [8], 63.3%; in experiment [9] it was 8.78% (active); in experiment [10], -1.61% (active); in experiment [11], 30.3%; in experiment [12], 18.4%. Moreover, the growth in [13] is 66.6%; in [14], 14.9%; in experiment [15], 30.5%; in experiment [16], 52.9%; in [17] it was 23.9%.
As for `Cc1ccc(-c2cc3nc(C(Cl)Cl)nc(-c4ccccc4C)n3n2)cc1`, the growth was 17.7% in [1]; 48.1% in experiment [2]; 90.5% in experiment [3]; 92.7% in [4]; 74.9% in [18]; 83.7% in experiment [6]. For the same compound, the growth in experiment [7] was 22.4%; in experiment [8], 82.2%; in experiment [9], 60.3%; in experiment [10], 49.7%; in [11], 88.7%; in experiment [12] it was -2.12% (active). Further, the growth in experiment [13] is 46.1%; in experiment [14], 70.3%; in experiment [15], 49.6%; in [16], 81.8%; in [17] it was 26.1%.
In the case of `C=CCn1cc(-c2nc3ccccc3s2)c2cc(-c3ccc4c5c(cccc35)C(=O)N(CCN3CCNCC3)C4=O)ccc21`, the growth in [1] is 4.31% (active); in experiment [2], 46.7%; in [3], 13.7%; in [4], 90.3%; in [5] it was 101%; in experiment [6] it was 68.1%. Moreover, the growth in [7] was 105%; in experiment [8], 91.8%; in experiment [9], 83.1%; in experiment [10], 82.4%; in experiment [11] it was 91.3%; in experiment [12], 90.7%. In addition, the growth in [13] is 26.8%; in [14], -65.8% (active); in experiment [15], 29.7%; in experiment [16], 87.5%; in experiment [17], 98.5%.
`CC(=O)Nc1ccc(S(=O)(=O)n2ccc(-c3ccc4c(c3)CCC(C)(C)O4)n2)cc1`: the growth was 56.4% in experiment [1]; 43.7% in experiment [2]; 69.4% in [3]; 96.3% in experiment [4]; 46.2% in experiment [18]; 68% in experiment [6]. Also, the growth was 74.4% in experiment [7]; 102% in experiment [8]; 56.9% in experiment [9]; 31.1% in [10]; 67.3% in experiment [12]; 82.5% in experiment [13]. Further, the growth in experiment [14] is 66.2%; in [15] it was 29.9%; in experiment [16], 83.3%; in experiment [17], 67.4%.
For the compound `ClC(Cl)c1nc(-c2ccccc2)nc2cc(-c3ccccc3)nn12`, the growth in experiment [1] is 90.7%; in experiment [2], 17.3%; in [3] it was 81.3%; in experiment [4], 121%; in experiment [18], 63.4%; in experiment [6] it was 67%. Further, the growth in [7] is -9.5% (active); in experiment [8] it was 63%; in experiment [9], 54.6%; in [10], 24.2%; in [11], 93.3%; in experiment [12], 94.2%. Besides, the growth in experiment [13] was 14.8%; in [14], 47.9%; in [15] it was 29.7%; in experiment [16], 88.9%; in experiment [17] it was 37.3%.
`ClC(Cl)c1nc(-c2cccnc2)n2nc(-c3ccccc3)cc2n1`: the growth in experiment [1] is 13.4%; in [2], 33.2%; in experiment [3], 27.7%; in [4], 7.66% (active); in [18], 9.31% (active); in [6], 13.9%. Besides, the growth is -47.5% (active) in [7]; 51.6% in [8]; -11.2% (active) in experiment [9]; 50.2% in experiment [10]; 68.4% in experiment [11]; 0.991% (active) in [12]. Moreover, the growth is 0.424% (active) in [13]; 50.6% in [14]; 0.678% (active) in [15]; -68.7% (active) in experiment [16]; 2.3% (active) in experiment [17].
On to `NC(N)=N/N=C/c1ccc(-c2ccc(-c3cc(Cl)cc(Cl)c3)s2)cc1`, for which the growth in experiment [1] is 2.59% (active); in experiment [2], -9.01% (active); in experiment [3], 33.1%; in experiment [4] it was 90.5%; in experiment [18], 38.6%; in experiment [6], -16.7% (active). Further, the growth is -81.5% (active) in experiment [7]; 80.8% in experiment [8]; -19.2% (active) in experiment [9]; 28.8% in experiment [10]; 95.7% in experiment [11]; 1.1% (active) in [12]. For the same compound, the growth is -66.3% (active) in [13]; -39.9% (active) in experiment [14]; -75.9% (active) in experiment [15]; -17.3% (active) in experiment [16]; -62.4% (active) in experiment [17].
Take `Cc1ccc(Nc2nnc(-c3ccc(Cl)cc3)o2)c(C)c1`: the growth was 53% in [1]; 89.6% in experiment [2]; 95% in [3]; 99% in [4]; 82.1% in experiment [18]; 87.2% in experiment [6]. In addition, the growth in [7] was 82.4%; in experiment [8], 87.9%; in experiment [9], 45.6%; in experiment [10], 75.6%; in experiment [12], 6.82% (active); in experiment [13] it was 56.5%. Also, the growth in experiment [15] is 83.9%; in [16], 84.8%; in [17] it was 65.7%.
With `COc1ccc(-c2ccc(-c3ccc(C(=N)N)cn3)s2)cc1OC`, the growth was 63.1% in [1]; 89% in experiment [2]; 102% in experiment [3]; 103% in [4]; 96.1% in [18]; 101% in [6]. Besides, the growth is 109% in experiment [7]; 97.2% in experiment [8]; 108% in experiment [9]; 84.6% in [10]; 94.4% in experiment [11]; 103% in experiment [12]. For the same compound, the growth in [13] was 90.3%; in experiment [14], 84.9%; in experiment [15] it was 80.2%; in experiment [16], 109%; in experiment [17], 95.9%.
